# Data reported in PubChem BioAssay.
# Records with an inconclusive call do not appear. Active and inactive are the calls of the source.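 Rule for the calls, unless noted: active = normalized viability below 100% at a tested concentration; inactive = the rest.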
# How the values were obtained:
# [1] = viability loss in pontine glioma line – cell-based, SU-DIPG-XVII, MIPE5.0, CellTiter-Glo, qHTS, dose response (AID 1347060; cut-off not given, nearly all actives have AC50 up to about 26 µM;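 for AC50: cells exposed to compound for 48 hours before viability readout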); details: CellTiter-Glo ATP luminescence
# [2] = viability loss in pontine glioma line – cell-based, SU-DIPG-XIII, MIPE5.0, CellTiter-Glo, qHTS, dose response (AID 1347064; cut-off not given, nearly all actives have AC50 up to about 23 µM;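 for AC50: cells exposed to compound for 48 hours before the viability read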); details: CellTiter-Glo ATP luminescence
# [3] = growth inhibition of DIPG cells – cell-based, MIPE5.0 library, qHTS (AID 1347068; cut-off not given, nearly all actives have IC50 up to about 30 µM;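 for IC50: cells exposed to compound for 48 hours before viability readout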); details: SU-DIPG-XXV viability
# [4] = viability loss with induced miR-34 in A549 – imaging, A549 dox-inducible miR-34, nuclei and caspase counts, primary screen (AID 1347080;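 active = compounds whose cell count with miR-34 switched on is under 0.7 times the count with it off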); details: A549 miR-34 inducible, Hoechst nuclei count, 48 h
# [5] = MELAS cybrid and Rieske KO viability enhancers – cell-based, MELAS cybrids, Rieske KO mouse fibroblasts, CellTiter-Glo, primary screen (AID 1508586;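 active = mean z-score across replicates of 1.96 or higher in either the MELAS or the Rieske mutant cell line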;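 note: z relative to plate mean and SD of compound and empty wells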); details: low glucose
# [6] = viability loss in pontine glioma line – cell-based, SU-DIPG-XXV, MIPE5.0, CellTiter-Glo, qHTS, dose response (AID 1347065; cut-off not given, nearly all actives have AC50 up to about 26 µM;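 note: cells exposed to compound for 48 hours before ATP readout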); details: CellTiter-Glo ATP luminescence
# [7] = compounds altering HSF1 focus formation in cells – imaging, Selleck Cancer Library (AID 1347162; in the data active = plate-normalised HSF1 focus index below about 0.46); details: human cells, HSF1 nuclear foci imaging, at 10 µM; SSMD: measured here: HSF1 foci SSMD mean; cell count: measured here: cell number; plate-normalised HSF1 focus index: stronger effect = lower value
# [8] = drug combination growth inhibition, ovarian cancer – cell-based, oncology-focused library, rucaparib conditional, profiling panel (AID 1508598); details: patient-derived ovarian cancer cells, CellTiter-Glo viability, 144 h, stronger effect = lower value
# [9] = JHH-DIPG-1 glioma cell viability, MIPE5.0 library, CellTiter-Glo luminescence, qHTS (AID 1347067; cut-off not given, nearly all actives have AC50 up to about 26 µM;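 note: cells exposed to compound for 48 hours before readout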); details: JHH-DIPG-1 glioma viability, CellTiter-Glo ATP luminescence
# [10] = blockers of cellular phospholipid synthesis – cell-based, LOPAC library, screen 4, primary screen (AID 1347384; call rule not given here); details: animal cells, phospholipid biosynthesis inhibition screen; at 10 µM
# [11] = galactose survival enhancers in mitochondrial complex I cybrids – cell-based, galactose medium, ATP luminescence, primary screen (AID 1645843;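 active = z-score of at least 1.8 in each of two replicates, scored against plate mean and spread of sample wells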;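 note: positive z means more ATP and so rescue of galactose-driven cybrid death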); details: complex I mutant cybrid cells, 72 h, stronger effect = higher value
# [12] = stronger effect = lower value, cell number ratio, induced over uninduced
# [13] = measured here: relative caspase fold change +Dox/-Dox
# [14] = measured here: total cells with miR-34 induction, stronger effect = lower value
# [15] = measured here: total cells without miR-34 induction
# [16] = MELAS cybrid survival, CellTiter-Glo 48 h, stronger effect = higher value
# [17] = Rieske KO mouse fibroblast survival, CellTiter-Glo 72 h
smiles,measurement,setting,value
Cn1cnc(-c2cc3nccc(Oc4ccc(NC(=S)NC(=O)Cc5ccccc5)cc4F)c3s2)c1,AC50,[1],16.6 µM (active)
same,AC50,[2],18.6 µM (active)
same,IC50,[3],4.17 µM (active)
same,fold change,[4]; [12],0.83 (inactive)
same,fold change,[4]; [13],1.19
same,cell count,[4]; [14],3930
same,cell count,[4]; [15],4730
same,z-score,[5]; [16],-0.555 (inactive)
same,z-score,[5]; [17],-0.0569
CCS(=O)(=O)c1ccc2oc(-c3ccc4ccccc4c3)nc2c1,outcome,[1],inactive
same,outcome,[2],inactive
same,outcome,[3],inactive
CCOC(=O)c1ccnc(CNCC(=O)N(CC)CCN(C)C)c1,outcome,[1],inactive
same,outcome,[2],inactive
same,outcome,[3],inactive
CON(C)C(=O)N1N=C(c2cc(F)ccc2F)S[C@@]1(CCCN)c1ccccc1,AC50,[1],0.00525 µM (active)
same,AC50,[6],0.00934 µM (active)
CCS(=O)(=O)N1CC(CC#N)(n2cc(-c3ncnc4[nH]ccc34)cn2)C1,fold change,[4]; [12],0.973 (inactive)
same,fold change,[4]; [13],0.869
same,cell count,[4]; [14],8770
same,cell count,[4]; [15],9020
same,z-score,[5]; [16],-0.48 (inactive)
same,z-score,[5]; [17],0.0326
C[C@@H](Oc1cc(-n2cnc3ccc(CN4CCN(C)CC4)cc32)sc1C(N)=O)c1ccccc1C(F)(F)F,SSMD,[7],1.17
same,cell count,[7],6420
same,plate-normalised HSF1 focus index,[7],1.06 (inactive)
same,viability,"[8]; at 0.000305 µM, OCI-C5x cells, with rucaparib 10 µM, 100% = cells with rucaparib alone",99.2% (active)
same,viability,"[8]; at 0.000305 µM, OCI-C5x cells, without rucaparib",88.3% (active)
same,viability,"[8]; at 0.000305 µM, OCI-P5x cells, with rucaparib 20 µM, 100% = cells with rucaparib alone",87% (active)
same,viability,"[8]; at 0.000305 µM, OCI-P5x cells, without rucaparib",33.3% (active)
same,viability,"[8]; at 0.00122 µM, OCI-C5x cells, with rucaparib 10 µM, 100% = cells with rucaparib alone",92.1% (active)
same,viability,"[8]; at 0.00122 µM, OCI-C5x cells, without rucaparib",72.7% (active)
same,viability,"[8]; at 0.00122 µM, OCI-P5x cells, with rucaparib 20 µM, 100% = cells with rucaparib alone",73.8% (active)
same,viability,"[8]; at 0.00122 µM, OCI-P5x cells, without rucaparib",22% (active)
same,viability,"[8]; at 0.00488 µM, OCI-C5x cells, with rucaparib 10 µM, 100% = cells with rucaparib alone",76.5% (active)
same,viability,"[8]; at 0.00488 µM, OCI-C5x cells, without rucaparib",44% (active)
same,viability,"[8]; at 0.00488 µM, OCI-P5x cells, with rucaparib 20 µM, 100% = cells with rucaparib alone",73.2% (active)
same,viability,"[8]; at 0.00488 µM, OCI-P5x cells, without rucaparib",18% (active)
same,viability,"[8]; at 0.0195 µM, OCI-C5x cells, with rucaparib 10 µM, 100% = cells with rucaparib alone",46.7% (active)
same,viability,"[8]; at 0.0195 µM, OCI-C5x cells, without rucaparib",33.6% (active)
same,viability,"[8]; at 0.0195 µM, OCI-P5x cells, with rucaparib 20 µM, 100% = cells with rucaparib alone",62.1% (active)
same,viability,"[8]; at 0.0195 µM, OCI-P5x cells, without rucaparib",13.6% (active)
same,viability,"[8]; at 0.0781 µM, OCI-C5x cells, with rucaparib 10 µM, 100% = cells with rucaparib alone",41.7% (active)
same,viability,"[8]; at 0.0781 µM, OCI-C5x cells, without rucaparib",30.9% (active)
same,viability,"[8]; at 0.0781 µM, OCI-P5x cells, with rucaparib 20 µM, 100% = cells with rucaparib alone",62.6% (active)
same,viability,"[8]; at 0.0781 µM, OCI-P5x cells, without rucaparib",15.3% (active)
same,viability,"[8]; at 0.313 µM, OCI-C5x cells, with rucaparib 10 µM, 100% = cells with rucaparib alone",34.4% (active)
same,viability,"[8]; at 0.313 µM, OCI-C5x cells, without rucaparib",22.2% (active)
same,viability,"[8]; at 0.313 µM, OCI-P5x cells, with rucaparib 20 µM, 100% = cells with rucaparib alone",70.6% (active)
same,viability,"[8]; at 0.313 µM, OCI-P5x cells, without rucaparib",13.4% (active)
same,viability,"[8]; at 1.25 µM, OCI-C5x cells, with rucaparib 10 µM, 100% = cells with rucaparib alone",38.1% (active)
same,viability,"[8]; at 1.25 µM, OCI-C5x cells, without rucaparib",28.8% (active)
same,viability,"[8]; at 1.25 µM, OCI-P5x cells, with rucaparib 20 µM, 100% = cells with rucaparib alone",62.3% (active)
same,viability,"[8]; at 1.25 µM, OCI-P5x cells, without rucaparib",15.1% (active)
same,viability,"[8]; at 5 µM, OCI-C5x cells, with rucaparib 10 µM, 100% = cells with rucaparib alone",51.4% (active)
same,viability,"[8]; at 5 µM, OCI-C5x cells, without rucaparib",3.97% (active)
same,viability,"[8]; at 5 µM, OCI-P5x cells, with rucaparib 20 µM, 100% = cells with rucaparib alone",0.676% (active)
same,viability,"[8]; at 5 µM, OCI-P5x cells, without rucaparib",11.4% (active)
CC(C)[C@](O)(c1ccc2cc(OC(F)F)c(OC(F)F)cc2c1)c1cn[nH]n1,outcome,[1],inactive
same,outcome,[6],inactive
same,outcome,[9],inactive
same,outcome,[3],inactive
O=C(Nc1ccc2c(c1)CCN(Cc1ncn[nH]1)C2)c1ccccc1-c1ccc(C(F)(F)F)cc1,outcome,[1],inactive
same,outcome,[6],inactive
same,outcome,[9],inactive
same,outcome,[3],inactive
same,fold change,[4]; [12],1.03 (inactive)
same,fold change,[4]; [13],1.06
same,cell count,[4]; [14],8100
same,cell count,[4]; [15],7840
same,outcome,[10],inactive
same,z-score,[11],0.755 (inactive)
CCN(C)S(=O)(=O)Nc1ccc(F)c(C(=O)c2c[nH]c3ncc(-c4cnc(C5CC5)nc4)cc23)c1F,AC50,[1],14.8 µM (active)
same,AC50,[6],7.42 µM (active)
same,AC50,[9],16.6 µM (active)
same,IC50,[3],16.6 µM (active)
CCO[C@@H]1OC(=O)C[C@@H]1NC(=O)[C@@H]1CCCN2C(=O)CC[C@H](NC(=O)c3nccc4ccccc34)C(=O)N12,outcome,[1],inactive
same,outcome,[6],inactive
same,outcome,[9],inactive
same,outcome,[3],inactive
CC(C)C[C@@H]1NC(=O)[C@@H](C(C)C)NC(=O)[C@@H]2CCCN2C(=O)[C@@H](CC(=O)O)NC(=O)[C@@H](Cc2c[nH]c3ccccc23)NC1=O,outcome,[1],inactive
same,outcome,[6],inactive
same,outcome,[9],inactive
same,outcome,[3],inactive
CNc1nc(C)nc(N[C@H]2CCC[C@@H](C(=O)NCc3ccc(C#N)cc3C(F)(F)F)C2)n1,outcome,[1],inactive
same,outcome,[6],inactive
same,outcome,[9],inactive
same,outcome,[3],inactive
C=CC(=O)Nc1cccc(C)c1Nc1ncc2cc(-c3c(Cl)c(OC)cc(OC)c3Cl)ccc2n1,AC50,[1],14.8 µM (active)
same,AC50,[6],9.34 µM (active)
same,AC50,[9],13.2 µM (active)
same,IC50,[3],9.34 µM (active)
COCCNc1cc(NC(=O)N2CCCc3cc(CN4CCN(C)CC4=O)c(C=O)nc32)ncc1C#N,outcome,[1],inactive
same,outcome,[6],inactive
same,outcome,[9],inactive
same,outcome,[3],inactive
